Laboratory results published in PubChem BioAssay (NCATS).
Several values for one entry are separate records, joined by “and”; a condition that tells them apart may be missing. Equal values may be shown once. Results filed as inconclusive are left out. Activity calls are given as the source filed them. Calls come from the whole dose curve. Numbered stars: 1 amine (or outer) side, 2 acyl side, 3 side chain; on linkers, the order of the positions; unused ones are H or OH. Bridge positions count the residues as written; N and C are the ends. Square brackets hold non-standard residues; d marks the D form. Peptide text beside a SMILES is read from it. * marks the point of attachment. X6 = NC1=N[C@@H](O)C[C@H]([C@H](N[*:1])C(=O)[*:2])N1; ΔAla(Z-3-ureido) = NC(=O)N/C=C(\N)C(=O)O; β3hOrn = NCCC[C@H](N)CC(=O)*; Dap = NC[C@H](N)C(=O)O

Tests used:
[1] = Primary qHTS for inhibitors of SARS-S pseudo-typed particle cell entry (AID 1479145); settings: outcome: dose series up to 57.1 µM unless noted; note: nearly all actives have a fitted effect of over 45% in size; for activity change, negative = inhibition: % is set by controls: 0 for no effect and ±100 for the full control effect
[2] = Primary qHTS for Huh7 cytotoxicity: counterscreen for inhibitors of MERS-S pseudotyped particle cell entry (AID 1479147); settings: outcome: dose series up to 57.1 µM unless noted; for activity change, negative = cytotoxicity: % is set by controls: 0 for no effect and ±100 for the full control effect
[3] = Primary qHTS for inhibitors of MERS-S pseudo-typed particle cell entry (AID 1479149); settings: outcome: dose series up to 57.1 µM unless noted; note: nearly all actives have a fitted effect of over 60% in size; for activity change, negative = inhibition: % is set by controls: 0 for no effect and ±100 for the full control effect
[4] = Primary qHTS for Vero E6 cytotoxicity: counterscreen for inhibitors of SARS-S pseudo-typed particle cell entry (AID 1479150); settings: outcome: dose series up to 57.1 µM unless noted; for activity change, negative = cytotoxicity: % is set by controls: 0 for no effect and ±100 for the full control effect
[5] = Cytotoxicity counterscreen for inhibitors of SARS-CoV-2 cell entry (AID 1645845); settings: outcome: dose series up to 57.1 µM unless noted; note: nearly all actives have a fitted effect of over 50% in size
Summary of the method: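 48 h compound treatment (after 1 h preincubation), HEK293-ACE2 cells, 37 C/5% CO2; ATP luminescence endpoint; normalized to cell wells and media blanks.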

[6] = Primary qHTS to identify inhibitors of SARS-CoV-2 cell entry (AID 1645846); settings: SARS-CoV-2 pseudovirus cell entry assay, luminescence; activity change, negative = inhibition: at 57.1 µM (top of the series) unless noted; note: nearly all actives have a fitted effect of over 45% in size
Summary of the method: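 Luminescence readout (Bright-Glo luciferase) 48 h after pseudoparticle addition. HEK293-ACE2 cells, 1500/well; compound pre-incubation 1 h; Normalized to spike PP and bald PP.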

CN(CCCCCCN(C)C(=O)Oc1ccc[n+](C)c1)C(=O)Oc1ccc[n+](C)c1
-28.5%: activity change, negative = inhibition [6]
inactive: Potency [1] | Potency [2] | Potency [3] | Potency [4] | Potency [5]

NCc1ccccc1CC(=O)N[C@@H]1C(=O)N2C(C(=O)O)=C(CSc3nnnn3CC(=O)O)CS[C@H]12
inactive: Potency [1] | Potency [2] | Potency [3] | Potency [4] | Potency [5]
-25.4%: activity change, negative = inhibition [6]

C[C@]12CCC3c4ccc(OS(=O)(=O)O)cc4CCC3C1CCC2=O (some centres undefined)
inactive: Potency [1] | Potency [2] | Potency [3] | Potency [4] | Potency [5]
-13.1%: activity change, negative = inhibition [6]

CC(=O)Nc1c(I)c(C(=O)O)c(I)c(N(C)C(C)=O)c1I
-20.3%: activity change, negative = inhibition [6]
inactive: Potency [1] | Potency [2] | Potency [3] | Potency [4] | Potency [5]

CO/N=C(/C(=O)N[C@@H]1C(=O)N2C(C(=O)O)=CCS[C@H]12)c1csc(N)n1
-20.9%: activity change, negative = inhibition [6]
inactive: Potency [1] | Potency [2] | Potency [3] | Potency [4] | Potency [5]

CCN1CCN(C(=O)N[C@@H](C(=O)N[C@]2(OC)C(=O)N3C(C(=O)O)=C(CSc4nnnn4C)CS[C@@H]32)[C@H](C)O)C(=O)C1=O
inactive: Potency [1] | Potency [2] | Potency [3] | Potency [4] | Potency [5]
-16.3%: activity change, negative = inhibition [6]

C=CCN1CC[C@]23c4c5ccc(O)c4O[C@H]2[C@@H](OCCOCCOCCOCCOCCOCCOCCOC)CC[C@@]3(O)[C@H]1C5
-22.8%: activity change, negative = inhibition [6]
inactive: Potency [1] | Potency [2] | Potency [3] | Potency [4] | Potency [5]

O=S(=O)(O)CC(S)CS (centres undefined)
inactive: Potency [1] | Potency [2] | Potency [3] | Potency [4] | Potency [5] | Potency [6]

O=C1C(c2[nH]c3ccc(S(=O)(=O)O)cc3c2O)=Nc2ccc(S(=O)(=O)O)cc21
-23%: activity change, negative = inhibition [6]
inactive: Potency [1] | Potency [2] | Potency [3] | Potency [4] | Potency [5]

C[C@]12C=CC(=O)C=C1CC[C@@H]1[C@@H]2[C@@H](O)C[C@@]2(C)[C@H]1CC[C@]2(O)C(=O)COC(=O)c1cccc(S(=O)(=O)O)c1
-5.05%: activity change, negative = inhibition [6]
inactive: Potency [1] | Potency [2] | Potency [3] | Potency [4] | Potency [5]

O=P(O)(O)OC(Cn1cncn1)(Cn1cncn1)c1ccc(F)cc1F
-20.2%: activity change, negative = inhibition [6]
inactive: Potency [1] | Potency [2] | Potency [3] | Potency [4] | Potency [5]

CC1(C)S[C@H]2[C@H](NC(=O)[C@@H](N)c3ccc(O)cc3)C(=O)N2[C@H]1C(=O)O
-1.08% and -18.3%: activity change, negative = inhibition [6]
inactive: Potency [1] | Potency [2] | Potency [3] | Potency [4] | Potency [5]

O=C(Cn1cnnn1)N[C@@H]1C(=O)N2C(C(=O)O)=C(CSc3nncs3)CS[C@H]12
-9.88%: activity change, negative = inhibition [6]
inactive: Potency [1] | Potency [2] | Potency [3] | Potency [4] | Potency [5]

COC(=O)CCC(=O)CN
inactive: Potency [1] | Potency [2] | Potency [3] | Potency [4] | Potency [5] | Potency [6]

NCCCC[C@H](N)C(=O)O
inactive: outcome [1] inactive [at 0.573 µM] | outcome [2] inactive [at 0.573 µM] | outcome [3] inactive [at 0.573 µM] | activity change, negative = cytotoxicity [4] 2.08% [at 0.573 µM] | activity change, negative = cytotoxicity [5] 2.36% [at 0.702 µM] | outcome [6] inactive [at 0.702 µM]

NCCC[C@H](N)CC(=O)N[C@H]1CNC(=O)[C@H]([C@H]2C[C@H](O)N=C(N)N2)NC(=O)/C(=C/NC(N)=O)NC(=O)[C@H](CO)NC(=O)[C@H](CO)NC1=O (β3hOrn-[Dap]SS[ΔAla(Z-3-ureido)][X6]; lactam 1-C)
inactive: Potency [1] | Potency [2] | Potency [3] | Potency [4] | Potency [5] | Potency [6]

CCOC(=O)O[C@]1(C(=O)COC(=O)CC)CC[C@H]2[C@@H]3CCC4=CC(=O)C=C[C@]4(C)[C@H]3[C@@H](O)C[C@@]21C
inactive: Potency [1] | Potency [2] | Potency [3] | Potency [4] | Potency [5] | Potency [6]

Cc1cc(N2CCN([C@@H]3CN[C@H](C(=O)N4CCSC4)C3)CC2)n(-c2ccccc2)n1
-20%: activity change, negative = inhibition [6]
inactive: Potency [1] | Potency [2] | Potency [3] | Potency [4] | Potency [5]

C#C[C@]1(O)CCC2C3CCC4=C(CCC(=O)C4)C3CC[C@@]21C (some centres undefined)
-12.9%: activity change, negative = inhibition [6]
inactive: Potency [1] | Potency [2] | Potency [3] | Potency [4] | Potency [5]
